Screens from PubChem.
Shown are actives, neighbours in structure and some others; about 19% of the full set was active somewhere.
DT40 TDP1 CPT = DT40-hTDP1 cell growth loss with CPT. chicken DT40 Tdp1-/-;hTDP1 cells + 20 nM CPT, ATP luminescence, 48 h. Potency, µM (series often up to 46.2 µM), most hits filed as inhibitors. hit rate 12% among 420,000; further: nearly all actives have a fitted effect of over 55% in size
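Chicken DT40 Tdp1-/- cells complemented with human TDP1, 400 cells/well, exposed to compounds plus 20 nM camptothecin for at least 48 h at 37 C; viability read as ATP content by CellTiter-Glo luminescence.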
IL-1B inflam inh = blocks inflammasome-driven IL-1 beta release. THP-1 LPS/ATP IL-1B secretion, AlphaLISA, 16 h; stronger effect = lower value. activity change, % at 57.5 µM. hit rate 4.7% among 360,000. AID 743279; in the data active means activity change below about -50%; inconclusive means mostly about -30% to -49%
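THP-1 cells pretreated 1 hr with compounds (up to 57.5 uM final), then stimulated with LPS (250 ng/mL final) plus ATP (1.25 mM final); secreted IL-1B measured by AlphaLISA after 16 hr, decreased signal indicating inhibition.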
ELG1 DNA repair = ELG1-dependent DNA repair inhibition; HEK293T ELG1-luciferase reporter, luminescence, 16 h; DNA damage induced by 5-fluorouridine; Potency, µM (doses to about 46.1 µM), hits mostly inhibitors; hit rate 2.3% among 330,000; AID 504467; further: nearly all actives have a fitted effect of over 55% in size
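5-Fluorouridine DNA damage + compound/DMSO, 2,000 cells/well, 16 h, 37 °C/5% CO2. ONE-Glo, 30 min RT, luminescence. Readout = decrease in reporter signal.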
TDP1 cell noCPT = qHTS for Inhibitors of human tyrosyl-DNA phosphodiesterase 1 (TDP1): qHTS in cells in absence of CPT | Potency, µM (titrated, usually from 46.2 µM), actives largely listed as inhibitors | DT40 Tdp1-/- hTDP1 cells, no CPT, ATP luminescence, 48 h | hit rate 15% among 420,000; further: nearly all actives have a fitted effect of over 55% in size
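Readout: luminescence from CellTiter-Glo after 30 min in the dark at RT. Cells: DT40 Tdp1-/- with stable hTDP1, 400/well. Exposure: compounds alone, ≥48 hr, 37 °C.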
TDP1 inh = blocks human tyrosyl-DNA phosphodiesterase 1; recombinant TDP1, AlphaScreen DNA substrate cleavage; hit rate 0.28% among 350,000; Potency, µM (highest dose often 130 µM), hits mostly inhibitors; further: nearly all actives have a fitted effect of over 40% in size
Target sequence (Q9NUW8 whole entry, looked up): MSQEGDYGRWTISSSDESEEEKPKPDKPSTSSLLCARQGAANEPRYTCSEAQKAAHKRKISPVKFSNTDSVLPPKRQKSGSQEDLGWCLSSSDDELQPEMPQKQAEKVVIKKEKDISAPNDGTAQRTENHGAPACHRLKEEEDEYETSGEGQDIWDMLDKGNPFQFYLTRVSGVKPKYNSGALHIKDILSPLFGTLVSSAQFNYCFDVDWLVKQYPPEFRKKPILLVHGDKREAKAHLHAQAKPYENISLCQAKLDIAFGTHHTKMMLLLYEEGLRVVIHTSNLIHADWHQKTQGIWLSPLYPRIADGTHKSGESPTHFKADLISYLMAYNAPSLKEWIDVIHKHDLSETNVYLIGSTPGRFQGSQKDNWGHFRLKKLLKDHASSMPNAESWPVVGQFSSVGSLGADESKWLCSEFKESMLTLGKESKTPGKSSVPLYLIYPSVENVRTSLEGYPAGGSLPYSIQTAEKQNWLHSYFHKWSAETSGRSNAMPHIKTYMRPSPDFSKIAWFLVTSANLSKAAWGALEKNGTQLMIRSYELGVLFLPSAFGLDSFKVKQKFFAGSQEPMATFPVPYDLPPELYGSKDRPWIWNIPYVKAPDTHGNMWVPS
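Compounds were preincubated with Tdp1 (1 nM final) for 15 min at room temperature before substrate (15 nM final) started a 5 min reaction; beads (10 ug/ml final) were then added for 10 min before AlphaScreen detection.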
Giardia kill = kills Giardia lamblia | AID 540267 | hit rate 0.15% among 340,000 | Giardia lamblia trophozoite viability | activity change, % at 7.66 µM, hits read low; in the data active means activity change below about -80%; inconclusive means between about -30% and that limit;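 further: parasites exposed to compound for two days anaerobically before the ATP read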
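Each well holds 100 Giardia trophozoites and compound. After two days (48 hrs) at 37 deg C in anaerobic conditions, ATP is quantified by luminescence.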
Hits are given with their value; . = inactive; ? = inconclusive; / = no result shown; [ ] = dose if it differs, or a comment. Unless noted, the call rests on the fitted dose curve; in most records, active means well fitted curve in the direction sought with a large enough effect; inconclusive means small, poorly fitted or top-dose-only effect, or another doubt; inactive means no such curve, though single readings can be large; an effect the other way counts as inactive or inconclusive.

SMILES	DT40 TDP1 CPT	IL-1B inflam inh	ELG1 DNA repair	TDP1 cell noCPT	TDP1 inh	Giardia kill
CCn1c(-c2ccccc2F)nc2cc(NC(C)=O)cc(C(=O)NCC3CCOCC3)c21	.	/	/	.	/	/
O=C(Nc1ccc(Cl)cc1)c1nc[nH]c1C(=O)Nc1ccccc1F	?	.	/	14.6µM	/	/
CCn1c(-c2ccccc2F)nc2cc(NC(C)=O)cc(C(=O)NCc3ncc(C)[nH]3)c21	.	/	/	.	/	/
COc1ccc(N2CCN(C(=O)c3cccc(Br)c3)CC2)c([N+](=O)[O-])c1	23µM	?	.	16µM	.	.
COc1ccc(C(=O)CC(=O)C(=O)Nc2ccc(OC)c(Cl)c2)cc1	.	.	.	?	/	.
Cc1nc(C(=O)Nc2cc(F)cc(Cl)c2)sc1C1(C)CC(c2ccccc2)=NO1 (stereo unspecified)	16µM	?	/	21µM	/	.
COCOCCn1cc(CN2CCS(=O)(=O)N(Cc3ccc(-c4cccc(N(C)C)c4)cc3)C(C(C)C)C2=O)nn1 (stereo unspecified)	15µM	.	/	21µM	/	/
COc1ccc(-c2csc(C(O)c3ccc(F)cc3)n2)cc1OC (stereo unspecified)	?	.	/	.	/	/
CC1CCN(C(=O)c2cnn(-c3cccc(Cl)c3)c2C2CCN(C(=O)OC(C)(C)C)CC2)CC1	21µM	/	/	?	.	/
COc1ccc(S(=O)(=O)N2CCCCCC2)cc1C(=O)N(C)CC(=O)Nc1ccc(Cl)c(Cl)c1	?	-59	.	?	/	.
CCCCOc1ccc(S(=O)(=O)Nc2ccc(-c3ccc(N4CCCCC4)nn3)cc2)cc1	15µM	/	/	21µM	.	/
Cc1ccc(OCC(=O)OCC(=O)c2ccccc2)cc1C	.	.	.	.	.	.
CCN1CCN(c2cc(C)c3cc(NC(=O)c4cc(Br)ccc4Cl)ccc3n2)CC1	?	/	/	?	.	/
COc1cccc(C2c3c(ncn(-c4ccc(Br)cc4)c3=N)Oc3ccc4ccccc4c32)c1 (stereo unspecified)	/	/	/	/	.	/
CCNC(=O)CCSc1nnc(-c2ccc(O)cc2)o1	/	/	/	/	.	/
COCCNC(=O)C1(C)CCN(C(=O)c2cccc(C)c2C)C1 (stereo unspecified)	?	.	/	.	/	/
O=C1OC(Nc2nc3ccccc3s2)c2ccccc21 (stereo unspecified)	.	.	?	.	.	.
Cc1ccc(-n2ccnc(NCCc3ccc(S(N)(=O)=O)cc3)c2=O)cc1C	?	/	/	?	.	/
CC(=O)N1CC(C)Sc2ccc(S(=O)(=O)NCCc3ccc(C)cc3)cc21 (stereo unspecified)	18µM	.	?	7.3µM	.	.
CCc1ccc(/C=C2/SC(=S)N(CCC(=O)Nc3ccc(C(=O)O)cc3)C2=O)cc1	/	/	.	/	?	/
COc1coc(C(O)CN)cc1=O (stereo unspecified)	.	.	.	.	.	.
CCOC1=C2[C@@H](CN(S(=O)(=O)c3ccc(C)cc3)[C@H]2c2ccccc2Cl)[C@H]2C(=O)N(C)C(=O)[C@H]2C1	26µM	.	/	16µM	/	/
Cc1nc2c(-c3ccccc3)c(C)[nH]n2c(=O)c1Cc1ccc(C(C)C)cc1	2.6µM	/	/	2.3µM	.	/
COc1ccc(OC)c(S(=O)(=O)N2CCCC2C(=O)NC(C)c2ccccc2)c1 (stereo unspecified)	.	.	.	.	.	.
COc1ccccc1Cc1c(C(C)(C)C)nc2ccc(C)cn12	0.65µM	.	/	9.2µM	/	/
SMILES	DT40 TDP1 CPT	IL-1B inflam inh	ELG1 DNA repair	TDP1 cell noCPT	TDP1 inh	Giardia kill
CCCCC(CC)CNC(=O)c1[nH]c(C)c(C(C)=O)c1C (stereo unspecified)	?	.	?	23µM	.	.
CC(NC(=O)C1CCN(S(=O)(=O)c2ccc(F)cc2)CC1)c1ccccc1 (stereo unspecified)	?	/	/	.	/	/
CCc1cc2c(=O)nc3n(c2s1)Cc1ccccc1/C3=C(/O)c1ccccc1Cl	8.2µM	.	.	8.2µM	.	.
COc1ccc(C(=O)CC(=O)C(=O)Nc2ccccc2Cl)cc1	13µM	.	.	10µM	/	.
COc1ccc(C(NC(=O)C2CCN(Cc3ccc(Oc4ccccc4)cc3)CC2)c2ccccc2C)cn1 (stereo unspecified)	21µM	?	/	18µM	/	/
COc1ccc(-c2noc(CCC(=O)N(C)c3cccc(C)c3)n2)cc1	?	.	.	?	.	.
COc1cccc(NC(=O)c2cc3c(=O)n(C)c4ccccc4c3n2C)c1	?	/	/	.	.	/
O=C(NNc1nc(-c2ccc(F)cc2)cs1)c1ccccc1	2.6µM	.	?	4.1µM	.	.
CC1=C(C(=O)Nc2ccccc2C)C(c2cccnc2)n2nc(SCc3ccccc3)nc2N1 (stereo unspecified)	?	/	/	?	.	/
Cc1ccc([C@H]2C[C@@H](n3cc(-c4ccc(F)cc4)nn3)[C@H](O)CN2CC2CCCCC2)cc1	.	.	/	?	/	/
Cc1ccc(C(=O)NC2CCN(CC(=O)Nc3ccccc3Cl)CC2)cc1	.	.	.	.	/	.
COc1ccc(C(=O)NCc2cccnc2)cc1	.	.	.	.	.	.
Cc1ccccc1CC1SC(N=C(N)N)=NC1=O (stereo unspecified)	.	.	.	.	/	.
CCOc1cc(C(=O)Nc2ccc3c(c2)OCO3)ccc1OC(F)F	15µM	-65	?	11µM	.	.
Cc1cc2nc(N(Cc3cccnc3)C(=O)c3ccc(Cl)s3)sc2cc1C	.	/	/	.	.	/
Cc1cc(C)c(NC(=O)COC(=O)C2CCCCC2)c(C)c1	.	.	.	.	.	.
CC(C)(C)OC(=O)N1Cc2ccccc2C[C@H]1C(=O)NCC(=O)NC1CCCCC1	.	.	.	.	.	.
COc1cc(C2C(C(=O)OC(C)C)=C(C)N=C3SCCC(=O)N32)ccc1OCc1ccccc1 (stereo unspecified)	13µM	/	/	29.1µM	.	/
COc1cccc(C(N)c2nc(-c3csc4ccccc34)cs2)c1 (stereo unspecified)	3.66µM	.	/	2.91µM	/	/
CC(SC1=Nc2ccccc2C2CC=NN12)C(=O)NC1(C#N)CCCCC1 (stereo unspecified)	12µM	.	.	23µM	.	.
Cc1ccc(OCC(O)CN2CCc3ccccc3C2)c(C)c1 (stereo unspecified)	25.9µM	.	.	?	.	.
CCCN1CCN(c2ncnc3sc(C(=O)Nc4ccc(C(C)C)cc4)c(C)c23)CC1	21µM	/	/	?	.	/
